Results on 19 compounds are retold here after the supplement of paper PMC13172266.

Where a name gives a salt, the structure may show the parent alone.

Holding throughout (assay): cell proliferation relative to vehicle (% of vehicle); higher = less growth inhibition
Common to all, as to conditions: 72 h

Experiment [1] has as its system U2932 TK216-resistant clone 2. The essentials: (§1)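 A library of 348 targeted inhibitors was screened against the ABC-DLBCL cell line U2932, using parental cells and two clones made resistant to an ETS-targeting agent through repeated exposure over almost a year. The cells were cultured at 37°C and 5% CO2 in medium containing 10% FBS and treated at 500 nM or 50 nM for 72 h, after which MTT was added for 4 h, stopped with 25% SDS, and absorbance was read on a Cytation 3. Proliferation is given as the percentage of proliferating cells relative to the vehicle, DMSO.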

Experiment [2] has as its system U2932 TK216-resistant clone 3. The essentials:
as §1

Experiment [3] has as its system U2932 parental. The procedure, abridged: as §1

For the compound `CN[C@@H](C)C(=O)N[C@H](C(=O)N1CCC[C@H]1C(=O)Nc1snnc1-c1ccccc1)C1CCCCC1`, the cell proliferation in experiment [1] (50 nM) turned out to be 102; in experiment [1] (500 nM) it was 111; in experiment [2] (50 nM), 97.2; in experiment [2] (500 nM) it was 107; in experiment [3] (50 nM), 95; in experiment [3] (500 nM), 103.
As to `CC(C)c1onc(-c2c(Cl)cccc2Cl)c1COc1ccc(/C=C/c2cccc(C(=O)O)c2)c(Cl)c1`, the cell proliferation in experiment [1] (50 nM) worked out at 105; in experiment [1] (500 nM), 112; in experiment [2] (50 nM), 104; in experiment [2] (500 nM), 105; in experiment [3] (50 nM) it was 108; in experiment [3] (500 nM), 111.
As to `CC(C)(C)c1cc(NC(=O)Nc2ccc(-c3cn4c(n3)sc3cc(OCCN5CCOCC5)ccc34)cc2)no1` [Quizartinib (AC220)], the cell proliferation in experiment [1] (50 nM) amounted to 95.7; in experiment [1] (500 nM), 97.3; in experiment [2] (50 nM), 95; in experiment [2] (500 nM) it was 90.2; in experiment [3] (50 nM), 101; in experiment [3] (500 nM) it was 102.
`OCCn1cc(-c2ccc3c(c2)CC/C3=N\O)c(-c2ccncc2)n1`: the cell proliferation in experiment [1] (50 nM) is 105; in experiment [1] (500 nM) it was 106; in experiment [2] (50 nM), 97; in experiment [2] (500 nM) it was 91.9; in experiment [3] (50 nM), 105; in experiment [3] (500 nM), 103.
`CCCCCCNC(=O)n1cc(F)c(=O)[nH]c1=O` [Carmofur]: the cell proliferation is 98.3 in experiment [1] (50 nM); 101 in experiment [1] (500 nM); 104 in experiment [2] (50 nM); 99.8 in experiment [2] (500 nM); 102 in experiment [3] (50 nM); 103 in experiment [3] (500 nM).
`COc1cc([C@@H]2c3cc4c(cc3[C@@H](O[C@@H]3O[C@@H]5CO[C@@H](C)O[C@H]5[C@H](O)[C@H]3O)[C@H]3COC(=O)[C@H]23)OCO4)cc(OC)c1O` [Etoposide]: the cell proliferation in experiment [1] (50 nM) was determined as 95.7; in experiment [1] (500 nM) it was 53.8; in experiment [2] (50 nM), 99.3; in experiment [2] (500 nM) it was 74.9; in experiment [3] (50 nM), 93.3; in experiment [3] (500 nM), 68.8.
Consider `O=C(NCCCNc1nc(Nc2cccc(NC(=O)N3CCCC3)c2)ncc1I)c1cccs1`, for which the cell proliferation in experiment [1] (50 nM) was determined as 98.5; in experiment [1] (500 nM), 98.8; in experiment [2] (50 nM) it was 99.5; in experiment [2] (500 nM) it was 95.7; in experiment [3] (50 nM), 97.2; in experiment [3] (500 nM) it was 92.1.
For `COC(=O)c1ccc([C@H]2c3[nH]c4ccccc4c3C[C@H](C(=O)OC)N2C(=O)CCl)cc1`, the cell proliferation in experiment [1] (50 nM) is 85; in experiment [1] (500 nM) it was -2.9; in experiment [2] (50 nM) it was 84; in experiment [2] (500 nM), -4.49; in experiment [3] (50 nM), 100; in experiment [3] (500 nM), -1.25.
In the case of `NC(=O)c1ncn([C@@H]2O[C@H](CO)[C@@H](O)[C@H]2O)c1O` [Mizoribine], the cell proliferation in experiment [1] (50 nM) came to 104; in experiment [1] (500 nM), 108; in experiment [2] (50 nM), 100; in experiment [2] (500 nM), 99.7; in experiment [3] (50 nM) it was 104; in experiment [3] (500 nM), 102.
Regarding `CC1(C)CCC(CN2CCN(c3ccc(C(=O)NS(=O)(=O)c4ccc(NCC5CCOCC5)c([N+](=O)[O-])c4)c(Oc4cnc5[nH]ccc5c4)c3)CC2)=C(c2ccc(Cl)cc2)C1`, the cell proliferation in experiment [1] (50 nM) was 74.5; in experiment [1] (500 nM) it was 29.9; in experiment [2] (50 nM), 84.4; in experiment [2] (500 nM), 35.1; in experiment [3] (50 nM), 90.7; in experiment [3] (500 nM), 66.9.
With `CC(C)C(=O)Nc1ccc([N+](=O)[O-])c(C(F)(F)F)c1` [Flutamide], the cell proliferation in experiment [1] (50 nM) worked out at 90.7; in experiment [1] (500 nM), 87.2; in experiment [2] (50 nM), 97.2; in experiment [2] (500 nM), 98.3; in experiment [3] (50 nM) it was 89.3; in experiment [3] (500 nM) it was 87.6.
Consider `Cc1cn(-c2cc(NC(=O)c3ccc(C)c(Nc4nccc(-c5cccnc5)n4)c3)cc(C(F)(F)F)c2)cn1` [Nilotinib (AMN-107)], for which the cell proliferation in experiment [1] (50 nM) stood at 106; in experiment [1] (500 nM), 110; in experiment [2] (50 nM), 102; in experiment [2] (500 nM), 106; in experiment [3] (50 nM), 103; in experiment [3] (500 nM) it was 103.
Take `COc1ccc(S(=O)(=O)N(C(C)=O)c2ccccc2/C=C/c2cc[n+]([O-])cc2)cc1`: the cell proliferation turned out to be 103 in experiment [1] (50 nM); 12.6 in experiment [1] (500 nM); 99.5 in experiment [2] (50 nM); 13.2 in experiment [2] (500 nM); 88.7 in experiment [3] (50 nM); 11.3 in experiment [3] (500 nM).
With `O=C(NOC[C@H](O)CO)c1ccc(F)c(F)c1Nc1ccc(I)cc1F`, the cell proliferation in experiment [1] (50 nM) was 101; in experiment [1] (500 nM) it was 101; in experiment [2] (50 nM) it was 96.6; in experiment [2] (500 nM) it was 96; in experiment [3] (50 nM), 92.3; in experiment [3] (500 nM) it was 91.5.
`CN(c1ncccc1CNc1nc(Nc2ccc3c(c2)CC(=O)N3)ncc1C(F)(F)F)S(C)(=O)=O`: the cell proliferation was found to be 95.6 in experiment [1] (50 nM); 91.2 in experiment [1] (500 nM); 99.2 in experiment [2] (50 nM); 95.2 in experiment [2] (500 nM); 96.9 in experiment [3] (50 nM); 87.2 in experiment [3] (500 nM).
As for `CO[C@H]1/C=C\C=C(/C)C(=O)NC2=CC(=O)C(NCCN(C)C)=C(C[C@@H](C)C[C@H](OC)[C@H](O)[C@@H](C)/C=C(\C)[C@@H]1OC(N)=O)C2=O` [17-DMAG (Alvespimycin) HCl], the cell proliferation in experiment [1] (50 nM) came out at 46.7; in experiment [1] (500 nM), 3.06; in experiment [2] (50 nM), 42.3; in experiment [2] (500 nM), 17; in experiment [3] (50 nM) it was 67; in experiment [3] (500 nM) it was 3.09.
Regarding `O=c1[nH]cc(F)c(=O)[nH]1` [Fluorouracil (5-Fluoracil, 5-FU)], the cell proliferation came to 102 in experiment [1] (50 nM); 102 in experiment [1] (500 nM); 103 in experiment [2] (50 nM); 106 in experiment [2] (500 nM); 102 in experiment [3] (50 nM); 96.2 in experiment [3] (500 nM).
As to `Nc1ncn([C@@H]2O[C@H](CO)[C@@H](O)[C@H]2O)c(=O)n1` [Azacitidine], the cell proliferation in experiment [1] (50 nM) is 103; in experiment [1] (500 nM), 96.5; in experiment [2] (50 nM) it was 103; in experiment [2] (500 nM), 97.2; in experiment [3] (50 nM), 99.9; in experiment [3] (500 nM), 91.8.
In the case of `CC[C@@H]1C(=O)N(C)c2cnc(Nc3ccc(C(=O)NC4CCN(C)CC4)cc3OC)nc2N1C1CCCC1`, the cell proliferation in experiment [1] (50 nM) was 13.1; in experiment [1] (500 nM), 21; in experiment [2] (50 nM), 16.2; in experiment [2] (500 nM), 23.3; in experiment [3] (50 nM), 14.8; in experiment [3] (500 nM), 20.4.
